Sampled rows, rich in hits. Any-hit rate of the full collection: about 7.5%.
FLuc counter = firefly luciferase modulation, counter-screen for miR-21 project; purified FLuc, Km substrates, luminescence inhibition; Potency, µM (doses to about 57.5 µM), for the others: top-dose activity change, negative = inhibition, usual class: inhibitors; 360,000 tested, 6.9% active;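 further: plate controls were vehicle for no effect and reference inhibitor for full effect; nearly all actives have a fitted effect of over 55% in size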
Target sequence (P08659 whole entry, looked up): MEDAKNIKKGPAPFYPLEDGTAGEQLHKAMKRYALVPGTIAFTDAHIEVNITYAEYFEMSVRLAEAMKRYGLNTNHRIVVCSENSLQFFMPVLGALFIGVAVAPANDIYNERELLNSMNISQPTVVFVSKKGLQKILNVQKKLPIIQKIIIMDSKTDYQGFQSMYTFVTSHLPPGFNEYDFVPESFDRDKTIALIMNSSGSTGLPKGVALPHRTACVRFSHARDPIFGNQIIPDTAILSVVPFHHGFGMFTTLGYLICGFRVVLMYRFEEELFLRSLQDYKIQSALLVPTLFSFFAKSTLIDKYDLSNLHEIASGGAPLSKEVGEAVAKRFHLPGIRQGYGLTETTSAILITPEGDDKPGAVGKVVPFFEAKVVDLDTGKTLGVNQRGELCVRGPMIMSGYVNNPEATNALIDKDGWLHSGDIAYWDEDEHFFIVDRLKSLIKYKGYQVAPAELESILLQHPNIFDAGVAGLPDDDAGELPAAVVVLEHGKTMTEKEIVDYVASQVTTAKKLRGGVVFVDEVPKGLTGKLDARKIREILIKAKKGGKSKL
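Purified P. pyralis luciferase, 10 nM final, with Km-level 10 uM D-luciferin and 10 uM ATP in 50 mM Tris acetate pH 7.5, 10 mM Mg acetate, 0.01% Tween-20, 0.05% BSA; 6-point qHTS titration about 60 µM downward; luminescence read.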
SMN2 splice up = enhancers of SMN2 splice variant expression; 210,000 tested, 2.8% active; AID 1458; Potency, µM (titrated, usually from 46.1 µM), for inactives: at the highest dose activity change, positive = activation, usual class: activators; HEK293 SMN2-luciferase splicing reporter, luminescence, 30-36 h; further: % of control where 0% means no effect; nearly all actives have a fitted effect of over 55% in size
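HEK293 cells carry an SMN2 […]–luciferase reporter in which exon 7 inclusion puts luciferase in frame. Cells were plated 10-12 h before compound addition, then incubated 30-36 h at 37C. ONE-Glo luminescence was read; sodium butyrate at 4.5 mM final served as control.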
ELG1 genotox = genotoxicity induction in ELG1-luciferase HEK293T cells. HEK293T ELG1-luciferase reporter, luminescence, 16 h. Potency, µM (doses to about 46 µM), inactives show at the top dose activity change, positive = activation, most hits filed as activators. 330,000 tested, 1.3% active. AID 504466; further: % of control where 0% means no effect; nearly all actives have a fitted effect of over 60% in size
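Genotoxic stress is detected as increased luminescence from luciferase-tagged ELG1 in HEK293T cells, measured with ONE-Glo after a 16 hr treatment at 37 °C.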
KinaseGlo FLuc = counter-screen: inhibitors of Kinase-Glo firefly luciferase. 200,000 tested, 0.28% active. Q27757. Potency, µM (titrated, usually from 38.3 µM), for inactives: top-dose activity change, negative = inhibition, most hits filed as inhibitors. Kinase-Glo luciferase, ATP luminescence, 8 min; further: on the % scale 0 is the no-effect control and ±100 the full control effect; nearly all actives have a fitted effect of over 60% in size
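Compound is pinned into ATP-containing buffer (10 uM ATP, imidazole pH 7.2, 7 mM MgCl2). Kinase-Glo luciferase reagent is then added. Light output is recorded following an 8-min room-temperature incubation.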
Rab9 prom act = activates the Rab9 promoter; Potency, µM (titrated, usually from 9.22 µM), for the others: at the top dose activation, negative = inhibition, usual class: activators; 320,000 tested, 2.8% active; Huh7 Rab9 promoter-luciferase reporter, luminescence, 24 h; AID 485297; further: % of control where 0% means no effect; nearly all actives have a fitted effect of over 60% in size
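Luciferase signal after 10 min detection reagent at ambient indicates Rab9 promoter upregulation; stably transfected Huh7 cells were treated 24 h with compound in DMSO at 37 °C, 5% CO2.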
NPC1 prom act = activators of NPC1 promoter. Huh7 NPC1 promoter luciferase reporter, 24 h. Potency, µM (titrated, usually from 9.22 µM), for the others: at the top dose activation, usual class: activators. 320,000 tested, 2.4% active. AID 485313; further: % of control where 0% means no effect; nearly all actives have a fitted effect of over 60% in size
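Compounds in DMSO were transferred onto Huh7 NPC1-luciferase reporter cells pre-incubated 2 h; after 24 h at 37 °C, Amplite reagent was dispensed and luminescence recorded 10 min later.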
* = called active by the depositor; ? = inconclusive; / = no result given; [ ] = another dose, or the depositor's remark. The call rests on the fitted dose curve; in most records, active means well fitted curve in the direction sought with a large enough effect; inconclusive means small, poorly fitted or top-dose-only effect, or another doubt; inactive means no such curve, though single readings can be large; an effect the other way counts as inactive or inconclusive. Potency means the concentration at half of the fitted maximal effect.

SMILES | FLuc counter | SMN2 splice up | ELG1 genotox | KinaseGlo FLuc | Rab9 prom act | NPC1 prom act
O=C(CSc1nnc(SCc2ccc(Cl)cc2)s1)N/N=C/c1c(Cl)cccc1Cl | -9% | -7% | 6% | -1% | 5% | 13%
COc1cc(/C=N/NC(=O)c2cccc(C(=O)N/N=C/c3ccc(O)c(OC)c3)n2)ccc1O | 0.85µM* | / | 0% | / | -5%[1.84 µM] | -7%
COc1cccc(-c2nc3sc4c(c3c(=O)[nH]2)CCCCC4)c1 | 0.15µM* | 0.89µM* | ? | -11% | ? | ?
O=C(N/N=C/c1ccc[nH]1)c1c[nH]c2ccccc12 | 15µM* | / | 9% | / | -60% | -45%
Cc1cccc2c1ncc1c(=O)n(-c3ccccc3)[nH]c12 | 4.3µM* | / | ? | / | 2.2µM* | 3.2µM*
Cc1ccc(C)c(N2C(=O)N(C)c3ccccc3S2(=O)=O)c1 | 3% | / | / | / | / | /
c1ccc(-n2nnc3ccccc32)cc1 | -20% | / | 1% | / | -1% | 7%
CC1CCCC(NC(=O)c2ccc3c(c2)OCO3)C1C (stereo not given) | 12µM* | / | 18µM* | / | 3.5µM* | ?
O=C1OC(c2ccccc2)=N/C1=C\C=C\c1ccco1 | 4.8µM* | / | -1% | -4% | 1% | -2%
CNC(=S)NNC(=O)c1cc(-c2cccnc2)nc2ccccc12 | -16% | / | 13% | / | -4% | 15%
C=CCOc1cccc(C(=O)/C=C2/C(=O)Nc3ccccc32)c1 | 7.6µM* | / | 18% | / | -4% | -6%
CSc1ccc(/C=N/NC(=O)c2sccc2C)cc1 | 0.43µM* | 2.5µM* | 1.8µM* | ? | 0.63µM* | 0.56µM*
O=C(COc1cccc(NC(=O)c2ccccc2)c1)c1ccc(F)cc1 | 15µM* | -58% | -7% | 2% | -2% | 5%
CC(=O)c1ccc(NC(=O)c2cnsn2)cc1 | 12µM* | / | ? | -12% | 1µM* | 2µM*
COc1cc(C2SCCS2)cc(Br)c1Oc1ncccc1[N+](=O)[O-] | 1% | / | -5% | / | 0% | 3%
COc1ccc(C)cc1Nc1nc2c(S(=O)(=O)c3cccc(Cl)c3)nnn2c2ccsc12 | -2% | / | / | / | / | /
Cc1ccc2oc(-c3ccc(C)c(NC(=O)c4ccc(-c5ccccc5[N+](=O)[O-])o4)c3)nc2c1 | 11µM* | -24% | / | / | / | /
CCC(=O)N1CCc2cc(Br)cc(S(=O)(=O)CCC(=O)Nc3ccc(Cl)cc3)c21 | 4% | 13% | / | / | / | /
Oc1ccc(/C=N/Nc2ncnc3c2ncn3Cc2ccccc2)cc1O | 9.5µM* | -2% | ? | -3% | 2% | -6%
O=C(/C=C/c1ccco1)Nc1nc(-c2ccccc2)cs1 | 4.8µM* | 11µM* | 13% | -2% | 2.5µM* | 2.8µM*
CCOc1ccc(NC(=O)Cn2c(=O)oc3cc(S(=O)(=O)N4CCC(C)CC4)ccc32)cc1 | ? | -26% | / | / | / | /
O=C1OCCC1Sc1nc2ccccc2s1 (stereo not given) | 0% | 8% | 1% | 2% | -4% | -4%
COc1ccc2c(c1)c(=O)oc1c(C)c(OCc3ccc(C(=O)O)cc3)ccc12 | 24µM* | / | 3% | / | 7% | -5%
Cc1ccnc2ccc(-c3nc4ccccc4o3)cc12 | 5.4µM* | 18µM* | ? | -13% | 3.5µM* | ?
Cc1ccc(Cn2c(C(=O)O)c(CNC3CCCCCC3)c3ccc(C)cc32)cc1 | -4% | / | / | / | / | /
SMILES | FLuc counter | SMN2 splice up | ELG1 genotox | KinaseGlo FLuc | Rab9 prom act | NPC1 prom act
COc1ccc(C2CC(=O)c3cnc4c(-c5ccc(F)cc5)c(C)nn4c3C2)cc1OC (stereo not given) | 5% | 1% | / | / | / | /
Cc1ccccc1C(=O)Nc1c(C)nc2ccccn2c1=O | -7% | / | / | / | / | /
Cc1c(CC(=O)NCC(C)C)c(=O)oc2cc3c(cc12)CCC(C)(C)O3 | ? | / | 1% | / | 26% | -6%
C/C(=N\Nc1cccc2cccnc12)c1ccc[nH]1 | 1.1µM* | 11µM* | 4% | -17% | 1.4µM* | ?
CCOC(=O)Cc1csc(NC(=O)Nc2cccs2)n1 | 21µM* | / | 7% | / | 24% | ?
COc1ccc(/C=N/Nc2cc(OC)ncn2)cc1 | 0.95µM* | / | 1.8µM* | / | 1µM* | 3.5µM*
COc1ccc(NC(=O)CNC(=O)c2ccco2)cc1 | -15% | / | ? | / | 26% | 25%
CCOc1cc(/C=C2/C(=O)NN(c3cccc(Cl)c3)C2=O)ccc1O | 24µM* | / | -3% | / | 0% | 0%
O=C(c1cnc2cc(-c3ccccc3)nn2c1)c1cc([N+](=O)[O-])ccc1O | ? | -18% | / | / | / | /
CCOC(=O)c1c(C)nc2c3ccccc3ccn12 | 3.8µM* | 13µM* | 4.1µM* | -14% | 2.2µM* | 18%
N#C/C(=N\Nc1ccccc1F)C(=N)N1CCCCC1 | 12µM* | 11µM* | 21µM* | 0% | 1.6µM* | 3.2µM*
COc1ccc(-c2csc(N(C)C(=O)c3cccs3)n2)cc1 | 6µM* | / | 15% | 2% | 2.5µM* | ?
COc1cccc(-c2nnc(Nc3nc4c(F)cccc4s3)o2)c1 | 4.8µM* | 11µM* | 11% | -2% | 3.2µM* | 2.8µM*
COc1cccc(NC(=O)Cn2c(=O)n(Cc3ccco3)c(=O)c3cc(OC)c(OC)cc32)c1 | -7% | -2% | / | / | / | /
COc1ccc(NC(=O)Nc2cccc(-c3cn4cccnc4n3)c2)cc1 | 1.7µM* | 5% | / | / | / | /
CCOc1ccc(-c2nonc2NC(=O)c2oc3cc(C)ccc3c2C)cc1 | -6% | -9% | / | / | / | /
CCc1sc(C(=O)N2CCc3ccccc32)cc1C | 1.9µM* | 8.9µM* | 1.8µM* | 11µM* | 0.35µM* | 1.1µM*
Cc1c(/C=N/Nc2ccc(F)cc2)c(O)n(C)c(=O)c1C#N | 24µM* | / | 4% | 1% | -7% | 2%
